Data on 20 compounds can be found in PubChem BioAssay.

Structures are written as SMILES. Calls of active or inactive are those of the source.

The subject of assay [1] is XIP peptide (Xip251-270) binding. In words: XIP fragment 251-270 binding compounds – biochemical, small-molecule microarray, fluorescence 635/667 nm, 0.1 µg/mL protein, primary screen (AID 1182). As to conditions: fluorescent protein binding, 635 nm, higher = more signal, called active from +8 up or from −8 down.
The subject of a further assay is XIP peptide (Xip251-270). The experiment in a line: compounds binding XIP fragment 251-270 – biochemical, small-molecule microarray, fluorescence 635/667 nm, 0.5 µg/mL protein, primary screen (AID 1183). As to conditions: fluorescence 635 nm, higher = more signal.
A short description of assay [2]: blood-stage malaria parasite viability loss – strain 3D7, DAPI fluorescence, 100 nL, primary screen (AID 1184).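 Also: parasites grown inside human red blood cells in medium with human serum.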 Conditions: P. falciparum 3D7 growth, 3 d, higher = more signal.
The target in assay [3] is Homeobox protein Hox-A13 (Mus musculus) (UniProt Q62424). The experiment in a line: disruptors of Hoxa13 oligonucleotide interaction – biochemical, fluorescence polarization, labeled oligonucleotide, primary screen (AID 1185). Conditions: Hoxa13:DNA binding, 15 min, higher = more signal, called active from +8 up or from −8 down.
Chain of Homeobox protein Hox-A13 (Mus musculus) (Q62424 whole entry, looked up): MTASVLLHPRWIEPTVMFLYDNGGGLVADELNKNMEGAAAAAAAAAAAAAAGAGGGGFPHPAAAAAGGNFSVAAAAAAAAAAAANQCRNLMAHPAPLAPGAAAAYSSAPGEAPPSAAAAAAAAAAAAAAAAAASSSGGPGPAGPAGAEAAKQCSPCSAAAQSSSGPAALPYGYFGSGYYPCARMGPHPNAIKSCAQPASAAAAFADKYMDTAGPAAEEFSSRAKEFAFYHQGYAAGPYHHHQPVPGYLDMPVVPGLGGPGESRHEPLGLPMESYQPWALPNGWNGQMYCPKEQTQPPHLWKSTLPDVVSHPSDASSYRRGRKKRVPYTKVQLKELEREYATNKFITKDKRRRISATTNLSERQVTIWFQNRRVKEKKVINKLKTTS

As to `CCCNC(=O)OC[C@H]1O[C@H](CCON=C(C)CCN2CCc3nc(CC)c(CC)cc3C2)C=C[C@@H]1Oc1ccc(OC)cc1`, the composite z-score is -0.339 (inactive) in assay [1] and 0.27 in the assay with XIP peptide (Xip251-270). Moreover, the z-score in assay [2] is -2.17; in assay [3], -5.98 (inactive).
In the case of `O=C1C[C@@H](O)[C@@H](O)[C@@H]2[C@@H]3C(=O)N(Cc4ccc5c(c4)OCO5)C(=O)[C@@H]3CC[C@H]12`, the composite z-score was 0.245 (inactive) in assay [1] and 0.0056 with XIP peptide (Xip251-270). Moreover, the results for the z-score in assay [2] and in assay [3] were 1.57 and -0.523 (inactive), respectively.
`CC(CCN1CCCc2nc(C)c(C)cc21)=NO[C@@H](C)c1cc(-c2c(C)cc(C)cc2C)no1`: the composite z-score was 0.268 (inactive) in assay [1] and 0.567 in the assay with XIP peptide (Xip251-270). Moreover, the z-score in assay [2] was -1.36; in assay [3] it was -3.46 (inactive).
For `CC(CCC(=O)OC[C@H]1O[C@H](C#Cc2ccccc2)C=C[C@@H]1Oc1ccc(C)cc1)=NO[C@H](C)c1cn([C@H](CO)Cc2ccccc2)nn1`, in that order: 0.157 (inactive), 0.662, -0.563 and -2.88 (inactive).
The corresponding values for `CCOC(=O)C1=NO[C@]2(C=C(Br)C3(OCCCO3)[C@H]3O[C@H]32)C1` are -0.788 (inactive), 0.857, 0.99 and 0.136 (inactive).
As for `CO[C@@H]1COC(=O)CC=C[C@@H](C)[C@@H]2C=C[C@H](O)[C@@H](COC(=O)CC=C[C@H]1C)O2`, the composite z-score in assay [1] is 0.0592 (inactive); in the assay on XIP peptide (Xip251-270), 0.853. Moreover, the z-score is 0.338 in assay [2] and -2.1 (inactive) in assay [3].
For `CCOC(=O)[C@H](CC(C)C)NC(=O)CCC1CC(OC(=O)NCCc2ccc(F)cc2)CC2(CCCC(COC(=O)NCCC(C)C)O2)O1` (stereo not given in full), the composite z-score in assay [1] was -0.0575 (inactive); in the assay on XIP peptide (Xip251-270) it was -0.228. Further, the z-score in assay [2] is -0.329; in assay [3], -2.83 (inactive).
Regarding `O=C1[C@H]2[C@H]3[C@H](O)[C@H](O)CC(=NOC[C@@H](O)COCc4ccco4)[C@H]3CC[C@H]2C(=O)N1Cc1ccccc1`, the figures for the composite z-score (in assay [1]; in the assay on XIP peptide (Xip251-270)) were -0.227 (inactive) and 0.252, respectively. Further, the z-score in assay [2] is 0.254; in assay [3], -2.38 (inactive).
In the case of `CCOC(=O)[C@H](CC(C)C)NC(=O)CCC1CC(OC(=O)NCc2cccc3ccccc23)CC2(CCCC(COC(=O)NCc3cccc(C(F)(F)F)c3)O2)O1` (stereo not given in full), the results for the composite z-score (in assay [1]; with XIP peptide (Xip251-270)) were -0.364 (inactive) and -0.298, respectively. The figures for the z-score in assay [2] and in assay [3] were 0.688 and -0.443 (inactive), respectively.
For `CO[C@H]1COC(=O)[C@@H](C)COC(=O)[C@@H](OCc2ccccc2)C=C[C@@H]1C`, the results for the composite z-score (in assay [1]; in the assay on XIP peptide (Xip251-270)) were 0.224 (inactive) and 0.204, respectively. Besides, the z-score in assay [2] was -0.66; in assay [3], -0.618 (inactive).
Consider `O=C1C[C@@H](O)[C@@H](O)[C@@H]2[C@@H]3C(=O)N(Cc4ccccc4)C(=O)[C@@H]3CC[C@@H]12`, for which the composite z-score is 0.245 (inactive) in assay [1] and 0.5 in the assay on XIP peptide (Xip251-270). Also, the z-score in assay [2] is 0.328; in assay [3], -0.967 (inactive).
Take `CCOC(=O)[C@H](Cc1ccccc1)NC(=O)CCC1CC(OC(=O)NCCc2ccc(F)cc2)CC2(CCCC(COC(=O)NCCc3ccccc3OC)O2)O1` (stereo not given in full): the values for the composite z-score (in assay [1]; in the assay with XIP peptide (Xip251-270)) were -0.157 (inactive) and 0.525, respectively. For the same compound, the z-score is -1.94 in assay [2] and -2.27 (inactive) in assay [3].
`CC(=O)OC[C@H]1O[C@@H](ON=C(C)CCN2CCCc3nc(C)c(C)cc32)[C@H](OC(C)=O)[C@@H](OC(C)=O)[C@@H]1OC(C)=O`: the composite z-score in assay [1] is -0.444 (inactive); with XIP peptide (Xip251-270) it was 0.667. Moreover, the z-score in assay [2] is -1.3; in assay [3], -5.84 (inactive).
As for `CCOC(=O)[C@H](Cc1ccccc1)NC(=O)CCC1CC(OC(=O)NCCc2ccc(F)cc2)CC2(CCCC(COC(=O)NCCc3ccc(Cl)cc3)O2)O1` (stereo not given in full), the figures for the composite z-score (in assay [1]; with XIP peptide (Xip251-270)) were -0.345 (inactive) and 0.348, respectively. Besides, the z-score in assay [2] is -1.84; in assay [3] it was -3.08 (inactive).
Take `COc1ccc(O[C@@H]2[C@H](O)CO[C@@H]2C=Cc2ccccc2)cc1`: the results for the composite z-score (in assay [1]; in the assay on XIP peptide (Xip251-270)) were 0.196 (inactive) and 0.592, respectively. In addition, the z-score in assay [2] is -0.971; in assay [3], -0.162 (inactive).
For the compound `O=C1CCCC=C1C(O)CCCCBr` (stereo not given), the composite z-score in assay [1] was 0.26 (inactive); in the assay on XIP peptide (Xip251-270), -0.165. The z-score is -1.76 in assay [2] and -5.96 (inactive) in assay [3].
As to `COC(=O)[C@H](C)NC(=O)CCC1CC(OC(=O)NCCc2ccc(F)cc2)CC2(CCCC(COC(=O)NCCC(C)C)O2)O1` (stereo not given in full), the composite z-score in assay [1] is 0.162 (inactive); in the assay with XIP peptide (Xip251-270), 0.74. The values for the z-score in assay [2] and in assay [3] were -0.861 and -6.77 (inactive), respectively.
Take `O=C1[C@H]2[C@H]3[C@H](O)[C@H](O)CC(=NOC[C@@H](O)COCc4ccco4)[C@@H]3CC[C@H]2C(=O)N1C[C@@H]1CCCO1`: the composite z-score in assay [1] was 0.0071 (inactive); with XIP peptide (Xip251-270) it was 0.791. Moreover, the z-score in assay [2] was 0.965; in assay [3], 0.515 (inactive).
Regarding `CCOC(=O)NN=C1C[C@@H](O)[C@@H](O)[C@@H]2[C@@H]3C(=O)N(c4ccc(F)cc4F)C(=O)[C@@H]3CC[C@@H]12`, the composite z-score in assay [1] was 0.015 (inactive); in the assay with XIP peptide (Xip251-270), -0.0246. For the same compound, the z-score in assay [2] was -0.404; in assay [3] it was -1.23 (inactive).
Consider `CO[C@H]1COC(=O)[C@H](C)NC(=O)[C@@H](C)COC(=O)[C@H]2CCCN2C(=O)CC=C[C@H]1C`, for which the figures for the composite z-score (in assay [1]; with XIP peptide (Xip251-270)) were -0.077 (inactive) and -0.143, respectively. Besides, the z-score in assay [2] was 0.43; in assay [3], 0.24 (inactive).
